# Source: PMC4336329 (PLoS ONE, 2015)
# The campaign covered roughly 310,000 compounds. About 14,000 (4.5%) showed an effect of 50% or more. The effect is printed as a negative number. The sample as a whole holds a higher share of strong results than the screen did.
# Biological target: human ether-à-go-go-related gene (hERG) potassium channel (human, UniProt Q12809)
# Test: primary screen, population patch clamp on CHO cells stably expressing hERG; higher = less effect of the substance
# 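Note: peak tail current of the secondary pulse compared with the same well before compound.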
# Chain of human ether-à-go-go-related gene (hERG) potassium channel (Q12809 whole entry, looked up): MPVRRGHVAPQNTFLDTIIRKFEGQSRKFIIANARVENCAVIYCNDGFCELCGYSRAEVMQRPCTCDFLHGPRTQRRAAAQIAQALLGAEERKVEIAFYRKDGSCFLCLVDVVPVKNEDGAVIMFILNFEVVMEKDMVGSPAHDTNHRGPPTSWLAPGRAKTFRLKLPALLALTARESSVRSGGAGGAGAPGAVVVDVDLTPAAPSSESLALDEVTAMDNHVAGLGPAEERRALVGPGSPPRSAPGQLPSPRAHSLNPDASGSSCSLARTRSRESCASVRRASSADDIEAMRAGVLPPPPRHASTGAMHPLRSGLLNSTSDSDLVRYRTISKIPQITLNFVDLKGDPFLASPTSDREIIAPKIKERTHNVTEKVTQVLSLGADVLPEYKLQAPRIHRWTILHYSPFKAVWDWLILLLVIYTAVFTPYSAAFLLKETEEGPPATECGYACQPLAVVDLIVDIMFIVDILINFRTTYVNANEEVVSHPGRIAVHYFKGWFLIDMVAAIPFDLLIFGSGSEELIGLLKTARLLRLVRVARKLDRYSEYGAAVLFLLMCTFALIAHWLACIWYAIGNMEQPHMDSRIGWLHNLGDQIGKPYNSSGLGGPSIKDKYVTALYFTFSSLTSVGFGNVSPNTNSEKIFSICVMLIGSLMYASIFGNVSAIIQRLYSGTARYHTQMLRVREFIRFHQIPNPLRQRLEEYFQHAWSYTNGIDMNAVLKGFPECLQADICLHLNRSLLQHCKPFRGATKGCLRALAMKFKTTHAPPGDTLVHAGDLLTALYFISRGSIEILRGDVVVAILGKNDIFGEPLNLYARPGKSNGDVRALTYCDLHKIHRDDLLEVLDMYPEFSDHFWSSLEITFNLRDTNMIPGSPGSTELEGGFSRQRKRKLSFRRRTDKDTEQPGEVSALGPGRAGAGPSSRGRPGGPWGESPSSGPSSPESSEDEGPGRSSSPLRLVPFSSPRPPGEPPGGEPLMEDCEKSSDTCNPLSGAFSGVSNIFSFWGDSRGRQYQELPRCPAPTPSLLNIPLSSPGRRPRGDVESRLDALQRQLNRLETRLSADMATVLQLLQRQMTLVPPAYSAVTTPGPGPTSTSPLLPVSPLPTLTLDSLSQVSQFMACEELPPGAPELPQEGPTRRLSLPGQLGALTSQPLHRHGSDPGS
row,SMILES,"hERG current change (%, negative = inhibition) at 10uM [%]"
1,Cc1ccccc1OCCOCCN1CCCCCC1.O=C(O)C(=O)O,-29.3
2,O=C(NCC1CCCO1)C1CCN(c2ccc(S(=O)(=O)N3CCCC3)cc2)CC1 (stereo not drawn),-4.69
3,O=C(Nc1cccc(S(=O)(=O)N2CCCC2)c1)c1ccc2ccccc2n1,20.9
4,CCOC(=O)c1ccc(NC(=O)C2CC(=O)N(c3ccc4c(c3)OCCO4)C2)cc1 (stereo not drawn),10.7
5,CC(=O)c1cnc2cc(-c3ccc(C)cc3)nn2c1C,-4.26
6,COc1ccc(C2CC(=O)C(C=NCCN3CCN(C(=S)Nc4ccccc4)CC3)=C(O)C2)cc1 (stereo not drawn),-32.8
7,CSCCC(NC(=O)c1ccc(Cl)cc1Cl)C(=O)OCC(N)=O (stereo not drawn),-5.4
8,CC1(c2nnc(Cc3ccccc3)o2)CC(c2cccc(F)c2)=NO1 (stereo not drawn),-3.35
9,C=CCOc1ccc(Br)cc1CNCCO.Cl,0.469
10,Cc1ccc(N/C=C/C(=O)C(C)(C)C)c(O)c1,-5.33
11,COc1ccccc1C(=O)Nc1ccccc1N1CCN(C(=O)c2ccc(Cl)cc2)CC1,-82.1
12,CCOP(=O)(OCC)C(NC(=O)Nc1ccc(Cl)cc1)C(=O)N(CC)CC (stereo not drawn),-13.4
13,CC(C)Oc1ccc(C(CC(=O)O)c2ccc(F)cc2)cc1 (stereo not drawn),6.58
14,CCc1ccc(N(C(=O)c2csnn2)C(C(=O)NC2CCCC2)c2cccnc2)cc1 (stereo not drawn),-24.9
15,COc1ccc(NC(=O)CC(c2ccc(F)cc2)c2ccc(OC)cc2)cc1 (stereo not drawn),23
16,CCOC(=O)C1(CCCc2ccccc2)CCN(C(=O)c2cnc(C)cn2)CC1,-39.8
17,N#Cc1cccc(NC(=O)COC(=O)CCc2ccc(S(=O)(=O)N3CCOCC3)cc2)c1,-60.1
18,CCOC(=O)N1CCN(C(=O)CSCC(=O)Nc2nc(-c3ccc(C)cc3)cs2)CC1,-14.1
19,O=c1cc(CN2CCCCC2)nc(C2CC2)[nH]1,-2.2
20,Cc1ccc(-n2cc(CN3CCN(Cc4nccn4C)CC3)c(-c3ccc(F)cc3)n2)cc1,-26.8
21,OCCC1CN(Cc2nc(-c3ccccc3)cs2)CCN1C1CCCC1 (stereo not drawn),-66.4
22,Cc1noc(C)c1C(=O)Nc1ccc(-c2nnc3n2CCCCC3)cc1,5.46
23,NC(=O)c1ccc(NC(=O)CSc2nnc(C3CCCCC3)n2N)cc1,18
24,COc1ccc(/C=N/Nc2ccccn2)c(OC)c1OC,3.27

row,SMILES,"hERG current change (%, negative = inhibition) at 10uM [%]"
1,O=C(CN1CCCCCC1)NC(c1ccccc1)c1ccccc1.O=C(O)C(=O)O,-57.7
2,CCOC(=O)C1(Cc2cccc(OC)c2)CCN(C/C=C/c2ccccc2)CC1,-75.9
3,O=C(NC1CCCCC1)C(c1cccs1)N(CC1CCCO1)C(=O)c1csnn1 (stereo not drawn),-16.1
4,O=C(Nc1cccc(-c2ccc(F)cc2)c1)C1CCCN(Cc2cccnc2)C1 (stereo not drawn),-60.2
5,O=C1C2C3c4ccccc4C(c4ccccc43)[C@@H]2C(=O)N1c1ccccn1 (stereo partly drawn),5.6
6,O=C(NN1C(=O)C2C3C=CC(C4CC34)C2C1=O)c1ccccc1Cl (stereo not drawn),0.861
7,Cn1c(=O)cc(OCCCC(=O)NCCN2CCN(c3ccccc3F)CC2)c2ccccc21,-7.18
8,O=C(Nc1ccc2nn(-c3ccccc3)nc2c1)c1ccc(Br)o1,7.88
9,Cc1ccc(NC(=O)c2cc([N+](=O)[O-])ccc2NCc2cccnc2)cc1,-82.7
10,COc1ccc(OCC(=O)Nc2ccc(S(=O)(=O)N3CCCCC3)cc2)cc1,-20.2
11,Cn1c(=O)c2c(nc(SCCN3CCCCC3)n2Cc2ccc(Cl)cc2)n(C)c1=O,-72.3
12,O=C(COC(=O)CCc1ccc(S(=O)(=O)N2CCOCC2)cc1)Nc1cccc(Cl)c1,-30.3
13,CCc1cc(C(=O)N2CCN(c3ccccn3)CC2)sc1C,-3.12
14,COc1ccccc1Nc1nnc(SCC(=O)N2CCCC2=O)s1,-11.4
15,CCC(C)(C)NC(=O)C(c1ccccn1)N(C(=O)c1csnn1)c1ccccc1 (stereo not drawn),5.39
16,O=C1c2ccccc2C(=O)C1c1ccccn1,6.76
17,Brc1ccccc1OCCCN1CCCCCC1.O=C(O)C(=O)O,-72.6
18,Cc1ccc(NC(=O)CN2C(=O)NC3(CCCc4ccccc43)C2=O)c([N+](=O)[O-])c1 (stereo not drawn),-75.6
19,O=S(=O)(NCCCc1ccccc1)c1ccccc1,10.3
20,C/C=C/c1ccc(OCC(O)CNCCc2ccc(OC)cc2)c(OC)c1.O=C(O)C(=O)O (stereo not drawn),-73.4
21,COc1ccc([N+](=O)[O-])cc1CSc1ccccn1,1.85
22,CCN(CC(=O)Nc1c(F)cccc1F)C(=O)c1csc2c1CCCC2,7.01
23,COc1cnc(-c2ccccn2)nc1N(C)c1ccccc1,14.2
24,O=C(c1ccccc1-c1nc(-c2ccccc2)no1)N1CCCC1,-4.86

row,SMILES,"hERG current change (%, negative = inhibition) at 10uM [%]"
1,Cc1ccc(NC(=O)c2cccc(S(=O)(=O)N(C)c3ccccc3)c2)cc1S(=O)(=O)N1CCOCC1,9.04
2,COc1ccc(CCNC(=O)C2CCCN(c3ncnc4c3nc3n4CCCCC3)C2)c(OC)c1 (stereo not drawn),-42.8
3,CSc1ccccc1C(=O)C1CCCN(Cc2ccccn2)C1 (stereo not drawn),-12.6
4,CC1(c2nnc(-c3ccc(Cl)cc3)o2)CC(c2cccc(Cl)c2)=NO1 (stereo not drawn),13.7
5,O=C(CC1CCCCC1)Nc1ccccc1-c1ccccc1,6.47
6,O=C(O)Cn1c(=O)c2c(c3ccccc31)CCC2,11.9
7,COCCn1c(=N)c(S(=O)(=O)c2ccc(Br)cc2)cc2c(=O)n3ccccc3nc21,-44.3
8,CCN1CCc2c(sc(NC(=O)CN3C(=O)c4ccccc4C3=O)c2C(N)=O)C1.Cl,-36.6
9,CN(C)c1ccc(C=NCCc2ccc(S(N)(=O)=O)cc2)cc1,6.19
10,Cc1cccc(C(=O)NC2CC3CCCC(C2)N3S(=O)(=O)c2ccccc2)c1 (stereo not drawn),-77.2
11,COc1ccc(OC)c(NC(=O)Cn2cnc3c(cnn3-c3ccccc3)c2=O)c1,-12.8
12,O=C(Nc1ccc(Cl)cc1)c1ccc(CN2CCc3ccccc3C2)cc1,13.7
13,CC(=O)N1CCN(c2ccc(C(N)=O)cc2[N+](=O)[O-])CC1,8.73
14,CC(=O)Nc1ccc2c(c1)nc(CCN1CCOCC1)n2C,10.4
15,COc1ccc(OC)c(NS(=O)(=O)c2ccc(NC(=O)c3ccc(NS(C)(=O)=O)cc3)cc2)c1,14.2
16,COC(=O)C1=C(c2ccc(S(C)(=O)=O)cc2)C[C@@H]2CC[C@H]1N2C(=O)NCCNC(C)=O,14.6
17,Cl.O=C(NC1CCN(Cc2ccccc2)CC1)c1cc(-c2ccccn2)nc2ccccc12,-69.4
18,CCc1cc(S(=O)(=O)N2CCN(C(=O)c3ccco3)CC2)ccc1OC,1.76
19,Cc1ccccc1C(=O)N/N=C/c1ccccn1,5.6
20,CC1CCCC(C)N1CCNC(=O)CCc1nnc2n(Cc3ccccc3)c(=O)c3ccccc3n12 (stereo not drawn),-42.6
21,CCOC(=O)C1CCN(S(=O)(=O)c2ccc(OC)c(C(=O)N3CCCCCC3)c2)CC1,-12.5
22,COc1cc(/C=C(/NC(=O)c2ccccc2)C(=O)N2CCN(C)CC2)c([N+](=O)[O-])cc1OC,9.52
23,COc1ccc(CN2CCN(CCCc3ccccc3)C(CCO)C2)c(O)c1 (stereo not drawn),-83.1
24,COC(=O)c1nn(-c2c(C)n(C)n(-c3ccccc3)c2=O)cc1O,5.84

row,SMILES,"hERG current change (%, negative = inhibition) at 10uM [%]"
1,CC#CCC(CC#CC)c1nc2ccccc2c(=O)n1N,-1.36
2,CCOC(=O)c1c(CN(C)C)n(-c2ccccc2)c2cc(Br)c(OC)cc12,-58.6
3,COc1ccc([C@H]2CC(=O)C=C(c3ccc(F)cc3OCc3ccccc3)C2)cc1OC,12.1
4,F[B-](F)(F)F.OCCC[NH+]=c1cc(-c2ccccc2)oc2ccc(Cl)cc12,-79.1
5,CN(C)c1nc(SCC#N)nc(N(C)C)n1,-3.57
6,COC(=O)c1ccc(CNC(=O)C2CCC(=O)N(Cc3cccc(F)c3)C2)cc1 (stereo not drawn),-12.7
7,CCNc1nc(NC(C)C)nc(N2CC(=O)N(CC(=O)OCC)C2=N)n1,-13.9
8,O=C(NCCO)c1cc([N+](=O)[O-])cc2c1C=Cc1ccccc1O2,-31.4
9,CCCN1CCN(CC(O)COC(c2ccc(OC)cc2)c2ccc(OC)cc2)CC1.O=C(O)C(=O)O (stereo not drawn),-30.2
10,CC(=O)N1CCN(c2ccccc2NC(=O)c2ccc(C#N)cc2F)CC1,-49.6
11,COc1ccc(CNC(=O)C2CCCN(S(=O)(=O)c3ccc4c(c3)CCCN4C(C)=O)C2)cc1 (stereo not drawn),4.76
12,COc1ccc(CC(=O)Nc2cc(C)ccn2)cc1,6.87
13,CCn1ncc(CN2CCCC(C(=O)Nc3cccc(-c4cc5ccccc5[nH]4)c3)C2)c1C (stereo not drawn),-56.7
14,CCOc1ccc(-n2cnnn2)cc1S(=O)(=O)NCc1ccccc1,-71
15,O=C(CSc1nc2cc(Cl)ccc2s1)c1ccco1,2.2
16,CSCCC(NC(=O)c1ccco1)C(=O)N1CC=C(c2ccccc2)CC1 (stereo not drawn),-48
17,CCn1c(COc2ccc(=O)n(-c3ccccc3)n2)nnc1SCc1ccccc1C,-65.4
18,CC1CN(c2nc3c(c(=O)n(Cc4ccc(Cl)cc4)c(=O)n3C)n2C)CC(C)O1 (stereo not drawn),-31.2
19,O=C1c2ccccc2NC(c2c(Cl)cccc2Cl)N1Cc1ccccc1 (stereo not drawn),7.98
20,CC(=O)Nc1ccc(NC(=O)C2CCN(c3c(Cc4ccccc4)c(C)nc4ncnn34)CC2)cc1,2.74
21,COc1ccc(CN2CCCC(C(=O)c3ccc(Cl)cc3)C2)cc1Cn1cncn1 (stereo not drawn),-78
